The results in this text go back to PubChem BioAssay (Tox21).

Inconclusive results are not listed. Entries that show only a call come without a potency. Active and inactive are the calls of the source. Calls come from the whole dose curve; as a rule, active = well fitted cell-killing curve with a large enough effect in the repeat runs; inconclusive = weak or mixed curves, or effect the other way; inactive = no such curve, though single readings can be large or run the other way.

The experiment can be described thus: qHTS assay to identify small molecule agonists of the farnesoid-X-receptor (FXR) signaling pathway - cell viability counter screen (AID 743218). Note: nearly all actives have a fitted effect of over 45% in size. The following applies: FXR-bla HEK293T viability, CellTiter-Glo luminescence, 16 h; series mostly up to 62.6 µM; viability change, negative = cytotoxic: at the top concentration. The source says:
U.S. Tox21 Program National Center for Advancing Translational Sciences [NCATS] NIH Chemical Genomics Center [NCGC] U.S. Environmental Protection Agency [EPA] National Institutes of Environmental Health Sciences [NIEHS] National Toxicology Program [NTP] U.S. Food and Drug Administration [FDA] Tox21 Assay Overview: The farnesoid-X-receptor (FXR), a nuclear hormone receptor, is highly expressed in liver, intestine, kidney and adrenal cortex. Natural ligands of FXR are the bile acids (Cholic acid, Chenodeoxy cholic acid etc). FXR is an important regulator of diverse metabolic pathways, including the bile acid homeostasis, lipid and glucose metabolisms. FXR regulates the expression of target genes by binding either as a monomer or as a heterodimer with the retinoid X receptor (RXR). Numerous studies have reported that FXR exerts protective function during cholestasis, diabetes, liver regeneration, and cancer. To identify compounds that activate FXR signaling, GeneBLAzer FXR-UAS-bla HEK 293T cell line (Invitrogen, Carlsbad, CA) containing a beta-lactamase reporter gene under the control of a UAS response element was used to screen the Tox21 10K compound library. The cytotoxicity of the Tox21 compound library against the FXR-bla cell line was tested in parallel by measuring the cell viability using CellTiter-Glo assay in the same wells.
Tox21 Assay Protocol Summary: FXR-bla cells were dispensed at 5000 cells/5uL/well in 1536-well black wall/clear bottom plates using a Multidrop Combi (Thermo Fisher Scientific, Waltham, MA) dispenser. After the assay plates were incubated at 37 C and 5% CO2 for 5 h, 23 nL of compounds dissolved in DMSO, positive controls or DMSO only was transferred to the assay plate by a Pintool station (Kalypsys, San Diego, CA). The assay plates were incubated at 37C for 16 h. After 1 uL of LiveBLAzerTM B/G FRET substrate was added using a Bioraptr Flying Reagent Dispenser (FRD) workstation (Beckman Coulter, Indianapolis, IN), the plates were incubated at room temperature for 2 h, and fluorescence intensity was measured by an Envision plate reader (PerkinElmer, Shelton, CT). For cell viability readout that measures cytotoxicity, 4uL/well of CellTiter-Glo reagent was added into the assay plates using a Bioraptr FRD. After 30 min incubation at room temperature, the luminescence intensity in the plates was measured using a ViewLux plate reader (PerkinElmer).
Regarding `c1ccc(NNc2ccccc2)cc1`, the “viability change, negative = cytotoxic” value was 2.52% (inactive).
Consider `CCC(CC)Nc1c([N+](=O)[O-])cc(C)c(C)c1[N+](=O)[O-]`, for which the Potency result is “inactive”.
Still for that read-out and setting: the entry for `O=[N+]([O-])c1cccc2ccccc12` is “inactive”.
For the molecule `CCCCCCOC(=O)c1ccccc1C(=O)OCCCCCC`, the “viability change, negative = cytotoxic” value was -12.8% (inactive).
With `C1=Cc2cccc3cccc1c23`, the Potency entry was “inactive”.
Same read-out and setting: the entry for `CN(C)C(=O)Nc1ccc(Cl)cc1` is “inactive”; for `Clc1nc(Cl)nc(Cl)n1` it is “inactive”.
Take `Cc1ccc(N)c(N)c1`: the Potency result is “inactive”.
The same measure, in the same setting: the value for `CCCCCCCCC(=O)NCc1ccc(O)c(OC)c1` was “inactive”.
Same read-out and setting: the value for `CCCCNC(=O)n1c(NC(=O)OC)nc2ccccc21` was “inactive”; that for `O=Cc1ccco1` was “inactive”.
The same measure, in the same setting: the value for `O=P(Oc1ccccc1)(Oc1ccccc1)Oc1ccccc1` was “inactive”.
As for `CC(O)CCO` (stereo not given), the “viability change, negative = cytotoxic” value is 10.9% (inactive).
`O=C(NC(=O)c1c(F)cccc1F)Nc1ccc(Cl)cc1`: the Potency result was “inactive”.
As for `Nc1ccc(Cl)c(Cl)c1`, the “viability change, negative = cytotoxic” value was 18.6% [at 81.1 µM] (inactive).
Same read-out and setting: the figure for `Nc1ccc(-c2ccccc2)cc1` is 8.94% [at 81.1 µM] (inactive).
Regarding `CNC(=O)N(C)c1nnc(C(C)(C)C)s1`, the Potency entry is “inactive”.
With `CC(C)(C)c1ccccc1O`, the “viability change, negative = cytotoxic” value was 0.525% (inactive).
On to `O=C(O)C(F)(F)C(F)(F)C(F)(F)C(F)(F)C(F)(F)C(F)(F)C(F)(F)F`, for which the Potency entry is “inactive”.
The same measure, in the same setting: the value for `NCc1cccnc1` was “inactive”; that for `NC(=S)Nc1ccccc1` was “inactive”.
In the case of `S=C1NCCN1`, the Potency entry is “inactive”.
Still for that read-out and setting: the value for `c1cc(OCC2CO2)ccc1Cc1ccc(OCC2CO2)cc1` (stereo not given) was “inactive”.
The same measure, in the same setting: the value for `CCOP(=S)(OCC)O/N=C(\C#N)c1ccccc1` was “inactive”; that for `Nc1ccncc1` was “inactive”.
As for `CNC(=O)Oc1cccc2c1OC(C)(C)O2`, the “viability change, negative = cytotoxic” value is 20.3% [at 81.1 µM] (inactive).
Take `Nc1cccnc1`: the Potency entry was “inactive”.
For `CN(C)c1ccc(C(=O)c2ccc(N(C)C)cc2)cc1`, the “viability change, negative = cytotoxic” value was 9.99% (inactive).
In the case of `COP(=S)(OC)Oc1cc(Cl)c(Cl)cc1Cl`, the Potency result was “inactive”.
Still for that read-out and setting: the value for `CCC(C)(c1ccc(O)cc1)c1ccc(O)cc1` was “inactive”; that for `C=CC(=O)OCCO` was “inactive”.
For `COc1ccc(C=O)cc1`, the Potency entry is “inactive”.
With `NNC(=S)NN`, the Potency result was “inactive”.
On the same count and under the same terms, the value for `CCCCCCCCOC(=O)c1ccccc1C(=O)OCCCCCCCC` was “inactive”; that for `C#C[C@]1(O)CC[C@H]2[C@@H]3CCC4=CC(=O)CC[C@]4(C)[C@H]3CC[C@@]21C` was “inactive”.
The same measure, in the same setting: the entry for `CCN(CC)C(=O)/C(Cl)=C(\C)OP(=O)(OC)OC` is “inactive”.
As to `N#CC(Br)Br`, the “viability change, negative = cytotoxic” value was 20.3% (inactive).
For the molecule `C=CCN(CC=C)C(=O)C(Cl)Cl`, the “viability change, negative = cytotoxic” value is 13.8% (inactive).
Still for that read-out and setting: the value for `O=[N+]([O-])c1c(Cl)c(Cl)c(Cl)c(Cl)c1Cl` was -18.1% (inactive); that for `Cc1c(COC(=O)[C@@H]2[C@H](/C=C(\Cl)C(F)(F)F)C2(C)C)cccc1-c1ccccc1` was -2.41% (inactive).
